Shown is part of a subset that was picked to be rich in hits.
FXIa mix inh: FXIa protease inhibitors in compound pools, primary screen, biochemical, 10-compound mixtures. AID 680, 2007. Coagulation factor XI (Homo sapiens), P03951. purified FXIa, fluorogenic substrate, pooled mixtures. 62,000 compounds, 0.19% hits. inhibition, % at 5 µM;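 note: each value is inhibition by a whole ten-compound pool holding the compound; 0% = enzyme with no mixture and 100% = wells lacking enzyme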
Target sequence (P03951 19-387 limits assumed): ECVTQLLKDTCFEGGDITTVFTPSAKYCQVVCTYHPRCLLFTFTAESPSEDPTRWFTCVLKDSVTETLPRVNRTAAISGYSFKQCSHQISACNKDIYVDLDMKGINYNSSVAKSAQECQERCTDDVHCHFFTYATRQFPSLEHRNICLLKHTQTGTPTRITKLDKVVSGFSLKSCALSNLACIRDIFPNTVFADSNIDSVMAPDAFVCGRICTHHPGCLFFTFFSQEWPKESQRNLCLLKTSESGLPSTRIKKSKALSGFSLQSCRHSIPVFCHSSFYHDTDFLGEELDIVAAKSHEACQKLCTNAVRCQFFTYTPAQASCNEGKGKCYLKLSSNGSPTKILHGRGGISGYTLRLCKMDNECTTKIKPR
Target sequence (P03951 388-625 limits assumed): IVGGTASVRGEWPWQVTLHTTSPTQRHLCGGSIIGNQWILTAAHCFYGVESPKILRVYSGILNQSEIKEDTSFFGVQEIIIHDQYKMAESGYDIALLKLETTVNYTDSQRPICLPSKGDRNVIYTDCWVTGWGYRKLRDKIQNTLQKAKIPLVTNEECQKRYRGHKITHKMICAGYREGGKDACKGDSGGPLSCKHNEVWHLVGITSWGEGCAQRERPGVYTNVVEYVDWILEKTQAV
TNAP act DEA: human TNAP enzyme activators, primary screen, biochemical, luminescent, intermediate phosphate acceptor level. purified TNAP, CDP-star luminescence, 100 mM DEA, 30 min; hits give high values; scale: 0 levamisole-inhibited, 1 vehicle-only enzyme. activation factor at 20 µM. 64,000 tested, under 10 active. AID 813, 2007;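 active = activation factor of at least 2 at 20 µM, relative to controls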
FXIIa inh mix: human factor XIIa inhibitors, primary screen, biochemical, pooled compound mixtures, fluorogenic substrate | Coagulation factor XII (Homo sapiens), P00748 | purified FXIIa | inhibition, % at 5 µM | 62,000 compounds, 0.2% hits;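 note: 0% = enzyme without compound and 100% = no enzyme blank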
D1 mod: D1 CRE-luciferase signal change, two-sided – cell-based, HEK293 D1, dopamine EC30, D1 allosteric modulator project, primary screen; D(1A) dopamine receptor (Homo sapiens), P21728; dopamine EC30 potentiation; actives deviate in either direction; B-score at 10 µM; 58,000 compounds, 5.9% hits; AID 641, 2007;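 active = luminescence count or its row- and column-corrected plate score outside the 99.7% band of the plate's sample wells, on either side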
Calb biofilm kill: clotrimazole potentiators killing Candida biofilms, primary screen, with clotrimazole, Alamar Blue; AID 834, 2007; 85,000 compounds, 0.14% hits; inhibition, % at 6 µM; C. albicans biofilm + clotrimazole;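 active = inhibition above 20%; inactive = inhibition below 20%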;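 note: preformed 24 hr biofilms exposed to compound for 48 hr; 0% = biofilm without compound and 100% = blank killed by clotrimazole plus chlorhexidine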
HePTP inhibitor: inhibitors of human HePTP phosphatase, primary screen, biochemical, absorbance, leukemia target. Tyrosine-protein phosphatase non-receptor type 7 (Homo sapiens), P35236. recombinant HePTP phosphatase activity, OD absorbance. inhibition, % at 20 µM. 110,000 compounds, 0.64% hits. AID 521, 2006; in the data active = inhibition above about 50%;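 note: plate controls were vehicle for no effect and reference inhibitor for full effect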
D1 mod confirm: D1 receptor positive allosteric modulators, retest, confirmation, cell-based, HEK293 D1, CRE-luciferase, duplicate. shares compounds with D1 mod. dopamine EC30 potentiation; hits give high values. luminescence at 10 µM. 2,200 compounds, 88% hits. AID 642, 2007;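 active = luminescence in either of two replicates above the same-plate mean plus 3 SD of the low-dose dopamine control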
D1 ag no DA: D1 receptor agonism without dopamine, confirmation, mechanism study for D1 allosteric modulator project, cell-based, HEK293 D1, CRE-luciferase, secondary assay 1; 1,900 compounds, 0.8% hits; shares compounds with D1 mod; luminescence at 10 µM; luminescence, no dopamine; hits give high values; in the data active = luminescence above about 3900
Isoprot counter: alters isoproterenol CRE-luciferase response in HEK293 cells. luminescence at 10 µM. 2,200 compounds, 63% hits. shares compounds with D1 mod. HEK293 D1 CRE-luciferase, isoproterenol EC30 counter-screen; hits give high values;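 active = luminescence in either replicate above plate mean of wells with a partly effective reference agonist dose plus 3 SD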;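 note: isoproterenol raises cAMP through native beta-adrenoceptor Gs so signal bypasses D1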
* hit, by the source's call; / = not tested or not shown. Cut-off read from the data, not from the text of the source, unless noted: active = inhibition above about 20% (passing the limit was not always enough); inactive = the rest.

SMILES	FXIa mix inh	TNAP act DEA	FXIIa inh mix	D1 mod	Calb biofilm kill	HePTP inhibitor	D1 mod confirm	D1 ag no DA	Isoprot counter
CC(=O)Nc1nc2n(n1)C(c1ccccc1)C=C(c1ccccc1)N2 (stereo unspecified)	-4	1	4	3.4*	4	-7	6792*	1432	2416
COc1ccc(C2c3sc(=O)[nH]c3SC3C4CCC(C4)C23)cc1 (stereo unspecified)	-2	0.9	3	16*	-4	-12	27840*	1724	4476*
Cn1ccnc1SCN1C(=O)c2ccccc2C1=O	/	/	/	/	/	-2	/	/	/
COc1ccc(S(=O)(=O)N2CCCCCC2)cc1C(=O)OCc1c(C)noc1C	6	0.9	8	4.3*	10	5	9164*	1508	5664*
Cc1ccccc1N1C(=O)c2ccc(C(=O)Nc3ccc(O)cc3)cc2C1=O	/	/	/	/	/	10	/	/	/
COc1ccc(C2c3sc(=O)[nH]c3SC3C(=O)N(c4ccccc4)C(=O)C32)cc1 (stereo unspecified)	0	1	5	1.2	/	1	/	/	/
C/C(Cl)=C/Cn1c(SC(C)C)nc2c1c(=O)[nH]c(=O)n2C	-5	0.9	2	32*	2	6	17228*	1588	8272*
Oc1ccc(/C=N/Nc2nc(-c3ccccc3)cc(-c3ccc(Br)cc3)n2)c(O)c1	/	/	/	/	/	10	/	/	/
COC(=O)c1ccccc1NC(=O)COc1ccc(-c2ccc(C)cc2)cc1	/	/	/	/	/	6	/	/	/
CC(=O)Nc1ccc(S(=O)(=O)N2c3ccc(C)cc3C(C)=CC2(C)C)cc1	/	/	/	/	/	-12	/	/	/
Cc1nc(=O)c(-c2ccccc2)c(C)n1-c1ccc(O)cc1	/	/	/	/	2	/	/	/	/
CCn1cc(C(=O)O)c(=O)c2ccc(C)nc21	8	0.9	3	0.0081	13	5	/	/	/
Cc1nc(COC(=O)c2c(C)nn(-c3ccccc3)c2C)cs1	0	1	7	6.9*	6	-2	8048*	1512	3456*
Cc1cc(C)cc(NC(=O)CN(Cc2ccccc2)S(=O)(=O)c2ccccc2)c1	/	/	/	/	/	6	/	/	/
N#Cc1c2n(c3c(=O)n(Cc4ccccc4Cl)cnc13)CCCCC2	5	0.9	3	8.6*	/	-2	11076*	1496	4408*
Cc1sc(NC(=O)c2ccc([N+](=O)[O-])cc2Cl)nc1-c1ccccc1	/	/	/	/	/	-8	/	/	/
Cc1cc(C)c(C(=O)Nc2ccccc2C(N)=O)c(C)c1	/	/	/	/	/	8	/	/	/
COc1ccc(C2CC(=O)C3=C(C2)Nc2ccccc2NC3c2cc(Br)c(OC)c(OC)c2)cc1 (stereo unspecified)	/	/	/	/	/	5	/	/	/
N#Cc1nc(-c2ccco2)oc1N1CCCC1	3	0.9	6	4*	-2	0	11548*	/	3164*
O=S(=O)(Nc1ccc(-c2nc3cccnc3s2)cc1)c1ccc(Cl)s1	/	/	/	/	12	/	/	/	/
Cc1ccc(Cn2c(N3CCCCCC3)nc3c2c(=O)[nH]c(=O)n3C)cc1	1	0.9	-16	3.1*	1	-1	9560*	1668	3704*
Cn1c(=O)c2c(nc(SCCCC#N)n2Cc2c(F)cccc2Cl)n(C)c1=O	1	0.9	8	5.8*	12	-1	7192*	1824	3908*
CCn1ccc(C(=O)Nc2ccc(N(C)C(C)=O)cc2)n1	3	1	3	2.4*	/	1	5156	1532	2508
CC(C)CNc1oc(-c2ccc(F)cc2)nc1C#N	2	0.8	17	13*	3	-7	14732*	1924	4356*
CCC(Sc1nc2n[nH]c(C)c2c(=N)n1-c1cccc(Cl)c1)C(=O)NCCOC (stereo unspecified)	6	/	9	5.1*	/	/	11752*	1764	4236*
SMILES	FXIa mix inh	TNAP act DEA	FXIIa inh mix	D1 mod	Calb biofilm kill	HePTP inhibitor	D1 mod confirm	D1 ag no DA	Isoprot counter
COc1ccc(C2=Nn3c(nnc3-c3ccccc3)SC2)cc1OC	10	0.8	3	29*	6	10	21404*	/	6152*
CCn1cc(C(=O)NCc2ccc3c(c2)OCO3)c(=O)c2cc(S(=O)(=O)N3CCOCC3)ccc21	7	0.9	-1	3.7*	/	4	10664*	1608	3524*
O=C1CC(c2ccc(F)cc2)Sc2ccccc2N1 (stereo unspecified)	/	/	/	28*	7	/	22156*	1556	5328*
COc1ccccc1N1CCN(/N=C\c2ccc(Cl)cc2Cl)CC1	/	/	/	/	/	9	/	/	/
CCOC(=O)N1CCC(NC(=O)c2cccc3c2C(=O)N(c2ccc(OC)cc2)C3)CC1	0	0.9	4	5.2*	3	47	10556*	1464	3540*
COc1cccc(/C=C2\SC(=O)N(c3ccc(Cl)cc3)C2=O)c1O	/	/	/	/	/	-28	/	/	/
CCn1cc(C(=O)NCc2ccccc2OC)c(=O)c2cc(S(=O)(=O)N(C)C)ccc21	4	0.9	6	7.8*	14	4	13952*	1756	5432*
Cc1cc(C)c2nc3s/c(=C\c4ccc(-c5cc(C)c(C)cc5[N+](=O)[O-])o4)c(=O)n3c2c1	/	/	/	/	/	-2	/	/	/
Cc1cc(OCC(=O)Nc2cc([N+](=O)[O-])ccc2Cl)ccc1Br	/	/	/	/	/	4	/	/	/
Cc1ccccc1NC(=S)NC(=O)/C=C/c1ccc(F)cc1	/	/	/	/	/	8	/	/	/
O=C(CSc1nnnn1Cc1ccccc1)c1ccccc1	7	1	3	4*	2	-8	5880*	1460	2584
C=CCn1c(C(C)O)nc2ccccc21 (stereo unspecified)	/	/	/	/	/	-8	/	/	/
Cc1ccc2[nH]c(=O)c(CN(CCc3ccccc3)C(=O)N3CCOCC3)cc2c1	2	0.9	4	-0.1	7	1	/	/	/
CCCOc1ccc(C(=O)Nc2ncc(Cc3cccc(Cl)c3)s2)cc1	/	/	/	/	/	2	/	/	/
CCN(Cc1ccccc1)C(=O)c1cccc([N+](=O)[O-])c1	/	/	/	/	/	-21	/	/	/
CCOc1ccc(NC(=O)C2=C(C)NC(=S)NC2c2ccc(C)cc2)cc1 (stereo unspecified)	/	/	/	/	/	-5	/	/	/
CCn1cc(C(=O)OCc2ccc(F)cc2)c(=O)c2ccc(C)nc21	10	0.9	4	9.9*	4	9	10188*	1412	3888*
CCOc1cc(/C=C2\SC(=Nc3ccc(C)c(Cl)c3)NC2=O)ccc1O	/	/	/	/	/	7	/	/	/
COc1ccccc1OCC(=O)NNC(=O)c1cccnc1	/	/	/	/	/	-6	/	/	/
c1ccc(C2=Nn3c(nnc3-c3ccccn3)SC2)cc1	/	0.8	/	/	11	3	/	/	/
CCOc1ccc(S(=O)(=O)Nc2ccc3c(c2)OCO3)c2cccnc12	0	0.9	3	4.8*	8	8	9784*	1612	3300*

Screening results from PubChem BioAssay.
